Sfp PPTase inh = qHTS Assay for Inhibitors of Bacillus subtilis Sfp phosphopantetheinyl transferase (PPTase); 4'-phosphopantetheinyl transferase ffp (Bacillus subtilis), Q9F4F7; Biochemical Sfp PPTase activity, qHTS; Potency, µM, for inactives: largest response in the series, negative = inhibition, actives largely listed as inhibitors; 310,000 tested, 3.5% active; AID 1490, 2009;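 note: the enzyme is Sfp with the accession as filed and its product quenches rhodamine fluorescence; 0% = enzyme reaction without inhibitor and -100% = no enzyme wells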
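Fluorescence-quenching assay with 15 nM Sfp, 5 uM rhodamine-CoA and 12.5 uM BHQ-2-labelled ybbR peptide in pH 7.6 Hepes/MgCl2 buffer. Enzyme was pre-incubated with compound for 15 min at room temperature. Rate was taken from the 30-min fluorescence change (525/598 nm).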
JMJD2A Tudor inh = qHTS Assay for Inhibitors of JMJD2A-Tudor Domain | Lysine-specific demethylase 4A (Homo sapiens), O75164 | AlphaScreen JMJD2A-Tudor / H3K4me3 peptide binding | Potency, µM (top dose mostly 114 µM), without a hit: top-dose activity change, negative = inhibition, usual class: inhibitors | 390,000 tested, 4.4% active | AID 504339, 2011; note: % is set by controls: 0 for no effect and ±100 for the full control effect; nearly all actives have a fitted effect of over 50% in size
Target sequence (O75164 whole entry, looked up, the tested form may be a part): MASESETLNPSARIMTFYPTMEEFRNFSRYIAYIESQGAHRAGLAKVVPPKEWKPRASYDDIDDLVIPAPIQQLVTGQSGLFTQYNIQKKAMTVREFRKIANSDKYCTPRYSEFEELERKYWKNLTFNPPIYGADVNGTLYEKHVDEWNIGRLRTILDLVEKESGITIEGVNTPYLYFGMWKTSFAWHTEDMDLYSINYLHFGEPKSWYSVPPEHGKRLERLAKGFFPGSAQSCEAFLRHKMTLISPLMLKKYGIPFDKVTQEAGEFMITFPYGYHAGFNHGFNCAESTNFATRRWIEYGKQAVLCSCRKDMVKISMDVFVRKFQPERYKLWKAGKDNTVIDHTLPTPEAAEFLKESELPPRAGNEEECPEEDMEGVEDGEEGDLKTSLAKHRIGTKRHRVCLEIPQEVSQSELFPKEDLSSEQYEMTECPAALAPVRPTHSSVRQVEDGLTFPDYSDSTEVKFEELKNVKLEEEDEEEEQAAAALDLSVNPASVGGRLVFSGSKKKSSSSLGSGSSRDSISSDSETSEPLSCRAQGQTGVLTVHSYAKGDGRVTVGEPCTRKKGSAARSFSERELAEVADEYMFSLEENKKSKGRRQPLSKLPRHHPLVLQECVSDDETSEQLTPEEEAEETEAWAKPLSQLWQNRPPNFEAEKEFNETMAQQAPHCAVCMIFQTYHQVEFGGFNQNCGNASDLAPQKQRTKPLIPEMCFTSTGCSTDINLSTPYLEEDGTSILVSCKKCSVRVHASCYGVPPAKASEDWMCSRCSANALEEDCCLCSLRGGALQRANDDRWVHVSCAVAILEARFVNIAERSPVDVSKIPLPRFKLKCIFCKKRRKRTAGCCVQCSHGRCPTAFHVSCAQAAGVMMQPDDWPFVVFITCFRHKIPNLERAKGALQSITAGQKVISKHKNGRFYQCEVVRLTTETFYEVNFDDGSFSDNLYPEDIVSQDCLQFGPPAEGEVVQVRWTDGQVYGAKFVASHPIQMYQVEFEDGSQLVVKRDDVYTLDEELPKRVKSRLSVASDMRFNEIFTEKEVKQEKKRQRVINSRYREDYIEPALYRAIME
HP1b chromo inh = HTS for Inhibitors of HP1-beta Chromodomain Interactions with Methylated Histone Tails. Chromobox protein homolog 1 (Homo sapiens), P83916. AlphaScreen HP1-beta / biotin-H3K9me3 peptide binding. Potency, µM (titrated, usually from 114 µM), for inactives: at the highest dose activity change, negative = inhibition, actives largely listed as inhibitors. 390,000 tested, 0.56% active; note: nearly all actives have a fitted effect of over 70% in size
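HP1-beta protein (50 nM final) preincubated 30 min at room temperature with biotinylated H3(1-18)K9me3 peptide (50 nM) in PBS pH 7.4, 0.01% Tween-20, then compound added for 30 min. AlphaScreen streptavidin donor/nickel chelate acceptor beads (10 ug/mL final), 30 min dark, luminescence read.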
G9a block = qHTS Assay for Inhibitors of Histone Lysine Methyltransferase G9a; Histone-lysine N-methyltransferase EHMT2 (Homo sapiens), Q96KQ7; G9a H3K9 monomethylation, AlphaScreen, 2 h; Potency, µM (doses to about 102 µM), for inactives: at the top dose activity, negative = inhibition, hits mostly inhibitors; 350,000 tested, 8.8% active; AID 504332, 2011; note: % is set by controls: 0 for no effect and ±100 for the full control effect; nearly all actives have a fitted effect of over 75% in size
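G9a (20 nM) preincubated 15 min RT with compounds, then 500 nM biotinylated H3K9 peptide and 20 uM SAM added; 2 h RT reaction. Monomethyl-H3K9 product detected by AlphaScreen with anti-H3K9me1 antibody, streptavidin donor and anti-rabbit IgG acceptor beads.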
BAZ2B block = qHTS Assay for Inhibitors of BAZ2B; Bromodomain adjacent to zinc finger domain protein 2B (Homo sapiens), Q9UIF8; AlphaScreen BAZ2B-H3K14Ac peptide displacement; Potency, µM (doses to about 114 µM), inactives show at the highest dose activity change, negative = inhibition, actives largely listed as inhibitors; 360,000 tested, 4.4% active; AID 504333, 2011; note: % is set by controls: 0 for no effect and ±100 for the full control effect; nearly all actives have a fitted effect of over 60% in size
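Protein-peptide AlphaScreen: BAZ2B 50 nM, b-H3K14Ac 50 nM, 1x PBS pH 7.4 + 0.01% Tween-20. Preincubation 30 min RT; cpd 30 min RT (top 110 uM); beads 20 min RT, light-protected.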
Starred values were filed as active, the others as inactive; ? = inconclusive; nt = no result given; [ ] = remark or other dose. A selection: hits, their analogues and other compounds. The true share with any hit is near 12%. Calls come from the whole dose curve; as a rule, active = well fitted curve in the direction sought with a large enough effect; inconclusive = small, poorly fitted or top-dose-only effect, or another doubt; inactive = no such curve, though single readings can be large; an effect the other way counts as inactive or inconclusive. Potency is the fitted concentration of half-maximal effect.

SMILES | Sfp PPTase inh | JMJD2A Tudor inh | HP1b chromo inh | G9a block | BAZ2B block
CCOc1ccc(NC(=O)c2cc(C3CC3)nc3c2cnn3C(C)C)cc1OC | nt | -21.3% | 11.9% | -3.2%[2.33 µM] | -35.9%
Cc1ccc(S(=O)(=O)Nc2nc(-c3ccc(F)cc3)cs2)cc1 | -1.6% | -33.9% | -15.3% | 50.1µM* | ?
CC1=C(C(=O)Nc2ccccc2)C(c2ccco2)C(C#N)=C(SCC(=O)Nc2cccc(C)c2C)N1 (centres undefined) | 3.1% | -14.3% | 27.8% | ? | 10.2%
Cc1oc(-c2cccs2)nc1CS(=O)CC(=O)NCCCOC(C)C (centres undefined) | 5.8% | -10.5% | 44.8% | ? | 5.3%
Cc1ccc2[nH]c3c(c2c1)CN(C(=O)CN1CCN(c2cccc(C)c2C)CC1)CC3 | 1.8% | 56.2µM* | -18.5% | ? | 35.5µM*
Cc1cc(C)nc(SCC(=O)c2cc3ccccc3oc2=O)n1 | 17.8µM* | -20.8% | 34.7% | ? | -33.5%
Cc1ccc(NC(=O)CCC(=O)OCc2ccc(Br)cc2)cc1 | 4.5% | 79.4µM* | 17.2% | 13.7%[59 µM] | -0.7%
CN1CCN(CCC(=O)Nc2cccc(Br)c2)CC1 | 17.5% | -9.2% | 19.8% | 56.2µM* | -29.7%
O=C(C1=C(O)C(=O)N(CCOCCO)C1c1cccc([N+](=O)[O-])c1)c1cccs1 (centres undefined) | 0.5% | -6.2% | 17.3% | nt | -11.2%
COc1ccc(C(C)=O)cc1CSc1nc(NCc2ccccc2)c2ccccc2n1 | nt | -24.3% | 15.5% | -6.5%[59 µM] | -25.5%
CCc1nccn1S(=O)(=O)c1ccc(C)c(C)c1 | 13.2% | -13.6% | 27.7% | 44.7µM* | 8.0%
Cc1cccc(NN=C2c3ccccc3-c3ccccc32)c1 | 1.4% | -24.0% | 15.4% | 31.6µM* | -14.2%
O=C(Nc1nc(-c2ccccn2)cs1)Nc1ccc(F)cc1F | 11.2µM* | 39.8µM* | ? | 2.82µM* | -27.5%
O=C(Cc1c(F)cccc1Cl)Nc1cc(S(=O)(=O)N2CCCCC2)ccc1N1CCOCC1 | 6.5% | -18.7% | 2.1% | -4.0%[12.7 µM] | -8.5%
COc1ccc(NC(=O)CCNC(=O)Cn2ccc3ccccc3c2=O)cc1Cl | -10.9% | 14.4% | 17.7% | 14.4% | 8.0%
CC(C)OCCCn1c(=S)[nH]c2ccc(N3CCOCC3)cc2c1=O | ? | -6.0% | 33.9% | -47.7%[12.7 µM] | -29.4%
Oc1ccccc1Nc1nc(NCc2ccccc2)c2ccccc2n1 | 28.2µM* | ? | -33.9% | nt | 25.1µM*
CCOC(=O)CSC1=C(C#N)C(c2ccccc2F)C(C(C)=O)=C(C)N1 (centres undefined) | 63.1µM* | ? | 41.6% | ? | 7.7%
CC1=NN(c2ccccc2)C(=O)/C1=C\c1cn(CCC#N)nc1-c1ccc(Cl)cc1 | -5.8% | ? | ? | 4.47µM* | ?
N#Cc1c(NC(=S)NC(=O)Cc2cccs2)sc2c1CCCCC2 | -2.3% | ? | -40.2% | -9.0%[59 µM] | 50.1µM*
C#CCCCO/N=C1/C[C@@H](O)[C@@H](O)[C@@H]2[C@@H]3C(=O)N([C@@H](C)c4ccccc4)C(=O)[C@H]3CC[C@@H]12 | 12.8% | nt | nt | nt | nt
CCCc1nnc(NC(=O)CCS(=O)(=O)Cc2ccccc2)s1 | -12.3% | -6.7% | 15.1% | 44.7µM* | 6.8%
O=c1cc(-c2ccccc2)oc2c1ccc1ccccc12 | 44.7µM* | nt | nt | nt | nt
COc1ccccc1N1CCN(C(=O)c2cn(C)c3ccc(S(=O)(=O)N4CCOCC4)cc3c2=O)CC1 | 19.1% | -19.5% | 29.4% | 44.9% | -13.1%[57.1 µM]
CCOc1ccc(NC(=O)c2sc3nc(N4CCOCC4)c4c(c3c2N)CCCC4)cc1 | -4.4% | -10.5% | 28.5% | ? | -17.0%
SMILES | Sfp PPTase inh | JMJD2A Tudor inh | HP1b chromo inh | G9a block | BAZ2B block
Cc1ccc([N+](=O)[O-])cc1S(=O)(=O)Nc1cccc(-c2ccc(N3CCCC3)nn2)c1 | nt | -28.3% | 2.1% | 14.1µM* | ?
Fc1ccc(CN2CCN(C(c3ccccc3)c3ccccc3)CC2)cc1 | -25.9% | 22.4µM* | ? | 31.6µM* | 50.1µM*
N#Cc1c(NC(=S)NC(=O)c2ccccc2)sc2c1CCC2 | 22.4µM* | 44.7µM* | -3.1% | 2.82µM* | -30.7%
C=CCn1c(SC(F)F)nc2scc(-c3ccco3)c2c1=O | ? | 14.5% | -3.7% | -61.4% | -12.0%
O=C(NCc1cccnc1)c1cc2nc(-c3cccs3)cc(C(F)(F)Cl)n2n1 | -9.7% | -5.6% | 44.7% | 50.1µM* | -36.1%
O=C(CSc1nc2cc(Cl)c(Cl)cc2[nH]1)c1ccc2c(c1)OCO2 | ? | -6.6% | 25.7% | 11.2µM* | 13.5%
Fc1ccc(COc2ccc(Br)cc2CNCc2ccncc2)cc1 | -1.6% | ? | 16.6% | 50.1µM* | 50.1µM*
Cc1cc(OCc2nnc(SC(C)C(=O)O)n2-c2ccccc2)ccc1Cl (centres undefined) | 16.2% | ? | 43.0% | ? | -38.5%
CCCCc1ccc(NC(=O)c2cc(-c3ccc(C)c(F)c3)on2)cc1 | nt | -23.8% | 0.8% | -10.3%[59 µM] | -7.5%
COc1ccccc1CNC(=O)CCCCn1c(=O)c2ccccc2n(Cc2c(C)cc(C)cc2C)c1=O | nt | -8.9% | 8.5% | -26.8%[59 µM] | -0.8%
CCc1ccc2[nH]c(C(=O)N(C)c3ccc(F)cc3F)cc2c1 | ? | -12.9% | 27.3% | 39.8µM* | -12.1%
O=[N+]([O-])c1ccc(CSc2ccc(S(=O)(=O)N3CCCCC3)cn2)cc1 | nt | -30.1% | 19.6% | nt | nt
O=[N+]([O-])c1ccc(Cl)c(S(=O)(=O)Nc2cccc(-c3ccc(N4CCOCC4)nn3)c2)c1 | nt | -16.4% | 8.9% | 50.1µM* | -29.2%
O=C1C=Cc2cccc3ccc(O)c1c23 | nt | -14.5% | 15.5%[57 µM] | nt | nt

Screens deposited in PubChem BioAssay by National Center for Advancing Translational Sciences (NCATS).
